The text below walks through data of PubChem BioAssay AID720568 (Broad Institute, 2013).

The assay in a line: toxicity toward HepG2 hepatoma cells – cell-based, dry powder samples, cytotoxicity control, dose response (AID 720568). Particulars: plate reader; series mostly up to 15 µM.

The structures appear in SMILES notation. Potency and affinity values are given separately. The source made the active and inactive calls. Entries that show only a call come without a potency. The rule behind the calls is not given here.

For `c1ccc(CSc2nnc(-c3ccccc3)o2)cc1`, the molecule was called inactive.

Take `COc1ccc(CSc2nnc(-c3ccccc3)o2)cc1`: the result was inactive.
